Cycloheximide cs: counter-screen hit for Shiga toxin inhibitors, cycloheximide; cell reporter, cycloheximide protein synthesis inhibition counterscreen; max response, %; 300,000 tested, 12% active; AID 2314; in the data active = max response mostly above about 13%, no sharp cut-off; inactive = mostly below about 14%; also: read at 38.3 µM for the half of the compounds with a filed dose
SARS PLpro yeast: blocks SARS-CoV papain-like protease in a yeast assay. S. cerevisiae expressing SARS-CoV PLpro, growth rescue. Potency, µM (doses to about 32.9 µM), hits mostly activators. 330,000 tested, 0.19% active. AID 485353; also: nearly all actives have a fitted effect of over 55% in size
NS1 inh: influenza NS1 inhibition; Potency, µM (highest dose often 46.1 µM); 270,000 tested, 0.4% active; AID 2326; also: actives are rising curves; nearly all actives have a fitted effect of over 50% in size
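S. cerevisiae expressing influenza A NS1, grown in glucose, washed, then diluted 1:100 into pH 6.0 -URA galactose medium with 23 nl compound. Growth recovery read as OD600; NS1-free strain serves as control.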
Shiga inhibitor: inhibitors of Shiga toxin in Vero cells; Vero cells, Shiga toxin protein synthesis inhibition reporter; inhibition, % at 38.7 µM; 290,000 tested, 9.2% active; AID 2315; in the data active = inhibition mostly above about 28%, no sharp cut-off; inactive = mostly below about 43%
Each line names hits and unclear results; the compound was inactive in the other large screens. Hits are enriched below; roughly 12% of the tested compounds scored in any of these assays. Unless noted, calls follow the shape of the full dose curve.

O=C(c1noc2c1CCCC2)N1CCc2c([nH]c3ccccc23)C1c1ccccn1 (stereo not given)	Cycloheximide cs 8.4
CC(C)(C)c1ccc(NC(=O)COC(=O)c2ccc([N+](=O)[O-])s2)cc1	Cycloheximide cs 14
NS(=O)(=O)c1cccc(NC(=O)c2cncc(Br)c2)c1	none
O=C(Nc1ccc(OC(F)(F)F)cc1)Nc1cccc([N+](=O)[O-])c1	Cycloheximide cs 18, Shiga inhibitor 58
Cc1ccc(S(=O)(=O)N(C)CC(=O)OCC(=O)NC(=O)Nc2ccc3c(c2)OCCO3)cc1	Cycloheximide cs 54.8, Shiga inhibitor 68.0
CCCCC#Cc1nc(N)c2ncn([C@@H]3O[C@H](C(=O)NCC)[C@@H](O)[C@H]3O)c2n1	none (no result: Cycloheximide cs, SARS PLpro yeast, Shiga inhibitor)
Cc1cccc(N2CCN(S(=O)(=O)c3cc(-c4cc(C)no4)ccc3C)CC2C)c1 (stereo not given)	none
O=C(COC(=O)C1COc2ccccc2O1)NC(=O)Nc1ccc2c(c1)OCCO2 (stereo not given)	Cycloheximide cs 14.8
O=C(Nc1ccc(NC(=O)c2cccs2)c(Cl)c1)c1cccs1	Cycloheximide cs 43.1, Shiga inhibitor 49.6
Cc1ccc(N=Cc2c(C)[nH]n(-c3nc4ccccc4[nH]3)c2=O)cc1	none
CC(=O)c1ccc(NC(=O)CN2CCCCCC2)cc1	none
CC1CCCN(C(=O)c2cc3c(=O)n4ccccc4nc3s2)C1 (stereo not given)	Cycloheximide cs 34, Shiga inhibitor 78
COc1ccc(CNS(=O)(=O)NCc2ccccc2F)cc1	none
CC1(C)Cc2c(cnn2-c2ccccc2)C(NC(=O)CCCn2cncn2)C1 (stereo not given)	Cycloheximide cs 24
CC(C)NCc1nnc(-c2ccc(Cl)cc2)o1	Cycloheximide cs 20 (no result: NS1 inh)
COc1ccc(-n2ncc(C(C)NS(=O)(=O)c3ccc(C)s3)c2C)cc1 (stereo not given)	none
O=C(Nc1ccc(F)cc1)C1C(c2ccccc2)C1(Cl)Cl (stereo not given)	none
CC(CC(=O)Nc1ccc(Br)cc1F)S(=O)(=O)c1ccc2c(c1)NC(=O)CO2 (stereo not given)	none
N/C(=N\N=C\c1ccc(O)c(O)c1)c1nonc1N	Cycloheximide cs 43, Shiga inhibitor 67
O=C(CSc1nc2ccccc2o1)Nc1nc(-c2ccccc2)cs1	Cycloheximide cs 72, Shiga inhibitor 111
O=C(CNC(=O)c1ccccc1F)NCCOc1ccccc1Cl	Cycloheximide cs 15, Shiga inhibitor active
COc1ccccc1-c1noc(-c2ccccc2C(=O)Nc2ccccc2)n1	none
CN1CCC(N(C)c2ccc(C(N)=O)cc2[N+](=O)[O-])CC1	none
COc1cc(/C=N/NC(=O)CN2CCOCC2)ccc1OCc1ccccc1	none
CCc1cc(=O)oc2cc(OC3CCCCC3=O)ccc12 (stereo not given)	none
CC(=O)Nc1sc2c(c1C(N)=O)CCCC2	none
O=C(Nc1cccc(-c2cscn2)c1)C1CCN(Cc2ccccn2)CC1	none
CCc1nnc(NC(=O)c2ncc(Cl)c(Cl)c2Cl)s1	none
Cc1cc(C)cc(OCC(=O)Nc2ccc3c(c2)C(=O)c2ccccc2C3=O)c1	Cycloheximide cs 19.8, Shiga inhibitor 45.7
CN(C)c1ccc(N2C(=NC(=O)COc3ccccc3)SC3CS(=O)(=O)CC32)cc1 (stereo not given)	Cycloheximide cs 25, Shiga inhibitor 46
Cc1nc2cc(-c3ccc(Br)cc3)[nH]n2c(=O)c1Cl	none
Cn1c(-c2ccc3c(c2)OCO3)cnc1NCc1ccccc1	Cycloheximide cs 39
CC(NC(=O)c1ccc(S(=O)(=O)NCc2ccco2)cc1)c1ccc(F)cc1 (stereo not given)	none (no result: Cycloheximide cs, NS1 inh, Shiga inhibitor)
O=C1CCC(C(=O)N2CCCC2)CN1CCc1cccc(F)c1 (stereo not given)	none
COc1cccc(/C=N/NC(=S)NC2CC3CCC2C3)c1OC (stereo not given)	none
Cc1c(NC(=O)CSc2ccc(Cl)cc2)cccc1-c1nc2cc(Cl)ccc2o1	none
S=c1[nH]c2ccccc2o1	Cycloheximide cs 13, Shiga inhibitor 83
Cc1cc(C(=O)Nc2ccc(F)cc2C)cs1	none
O=C(NC1CCOC1)c1cc(COc2cccc(C(F)(F)F)c2)on1 (stereo not given)	Cycloheximide cs 41, Shiga inhibitor 66
COc1ccc(CCN2CC(C(=O)NCCc3ccccn3)CCC2=O)cc1 (stereo not given)	none
CCOc1ccc2nc(NC(=O)C3CCN(c4cnccn4)CC3)sc2c1	none
COc1ccc(NC(=O)COC(=O)Cc2cccs2)cc1OC	none (no result: Cycloheximide cs, NS1 inh, Shiga inhibitor)
N#CCc1ccc(NC(=O)Cn2c(=O)oc3ccccc32)cc1	none
CC1(C)CN=C(NCc2ccccc2Cl)S1	Cycloheximide cs 17.2, Shiga inhibitor 55.1
Cc1cccc(CC(=O)NCC2CCCCC2)c1	Cycloheximide cs 30.7, Shiga inhibitor 93.1
COc1ccccc1C(=O)NCCC(=O)NCc1ccccn1	none (no result: Cycloheximide cs, NS1 inh, Shiga inhibitor)
CC(C)(C)NCC(=O)N/N=C/c1ccc(OCc2ccccc2)cc1	none
O=C(Nc1ccccc1F)c1ccc2ncsc2c1	Cycloheximide cs 61, Shiga inhibitor 149
Cc1nc2c(-c3ccc(F)cc3)cnn2c(N)c1-c1ccccc1	Cycloheximide cs 59, Shiga inhibitor 140
O=C(O)CSc1nc2c(c(C(F)(F)F)n1)CCCC2	none
CCc1cc2c(SCC(=O)N(C)C3CCS(=O)(=O)C3)ncnc2s1 (stereo not given)	none
O=C(CSc1ccccc1)Nc1ccc2c(c1)OCCO2	Cycloheximide cs 40.4, Shiga inhibitor 74.7
Cc1ccc(/C=N/NC(=O)c2cccnc2)o1	none (no result: NS1 inh)
C=CCn1c(SCC(=O)NNC(=S)Nc2ccccc2)nnc1-c1ccccc1	none
CCN(Cc1cccc(F)c1)C(=O)c1ccc2ccccc2n1	Cycloheximide cs 40
Cc1cc(Br)c(NC(=O)CN2CCCC2)c(Br)c1	Cycloheximide cs 16.5, Shiga inhibitor 63.7
CC1CCc2c(sc3nc(SCC(=O)NCc4ccco4)nc(N)c23)C1 (stereo not given)	Cycloheximide cs 17
CCOc1ccc(NC(=O)CSc2nccn2Cc2ccco2)cc1	Cycloheximide cs 31.0, Shiga inhibitor 41.3
Cc1ccccc1NC(=O)N1CCCC(c2nc(-c3ccc(F)cc3)no2)C1 (stereo not given)	Cycloheximide cs 24.0, Shiga inhibitor 110.3
S=c1[nH]nc(-c2cc3c(s2)-c2ccccc2CC3)o1	Cycloheximide cs 30, Shiga inhibitor 56
O=C(Nc1ccccc1)c1c(F)cccc1F	NS1 inh inconclusive
Cc1cc(/C=C(/C#N)c2cccc(Cl)c2)c(C)n1C	Cycloheximide cs 19.2
COc1ccc(C(=O)Nc2nc(-c3cccs3)c(NC(C)=O)s2)cc1	none
CCc1nc2oc3ccccc3c(=O)c2c(=O)n1-c1ccccc1	Cycloheximide cs 44, Shiga inhibitor 65
CCCSCCCNC(=O)c1ccc(NC(=O)C2=CSCCO2)cc1	Shiga inhibitor 67.3
O=[N+]([O-])c1nn(-c2ccc3c(c2)OCCO3)n(O)c1=NC1CCCCCC1	Cycloheximide cs 32, Shiga inhibitor 84
CSc1ccccc1OCc1cc(C(=O)NC(C)Cc2cccc(C)n2)no1 (stereo not given)	Cycloheximide cs 49, Shiga inhibitor 88
Cc1ccc(OCC(=O)Nc2ccon2)c([N+](=O)[O-])c1	Cycloheximide cs 42, Shiga inhibitor 84
CC(C)(C)C(=O)Nc1cccc(-c2nc3ccccc3[nH]2)c1	none

Source: PubChem BioAssay
